Test results published in PubChem BioAssay AID1159580 (chemical genetic matrix, 2015).
Values joined by “and” are separate entries in the source; they are usually repeats but may differ in a detail not shown here. Equal values may be shown once. About 2,000 (36%) of roughly 5,500 compounds were called active. Not shown: some 18% with an inconclusive outcome. Rule as the data show it: active = normalized growth mostly below about 0.91 (no sharp cut-off); inconclusive = no clear call, values can overlap the other calls; inactive = mostly above about 0.92. The list shows a part of the results.

Test: chemical genetic growth profiling, strain panel (AID 1159580);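 also: tested at 20 µM; growth read once vehicle control cultures reached saturation at 30 °C; 1 = growth at the plate median or of vehicle wells; lower values mean less growth of the strain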
Conditions: S. cerevisiae deletion strains, growth OD

Measured: normalized growth

C=C[C@H]1CN2CC[C@H]1C[C@@H]2[C@@H](OC(=O)OCC)c1ccnc2ccc(OC)cc12
inactive: locus YAL013W, strain DEP1, stronger effect = lower value 1 | locus YAL021C, strain ccr4, stronger effect = lower value 0.93 | locus YAL026C, strain drs2, stronger effect = lower value 1.01 | locus YAL030W, strain snc1, stronger effect = lower value 0.989 | locus YBL061C, strain skt5, stronger effect = lower value 0.995 | locus YBR009C, strain hhf1, stronger effect = lower value 0.978 | locus YBR021W, strain FUR4, stronger effect = lower value 0.992 | locus YBR023C, strain chs3, stronger effect = lower value 0.997 | locus YBR171W, strain sec66, stronger effect = lower value 0.995 | locus YBR229C, strain ROT2, stronger effect = lower value 1 | locus YBR231C, strain swc5, stronger effect = lower value 1 | locus YBR279W, strain paf1, stronger effect = lower value 0.997 | locus YCL011C, strain gbp2, stronger effect = lower value 0.969 | locus YCL016C, strain dcc1, stronger effect = lower value 0.955 | locus YCL029C, strain bik1, stronger effect = lower value 1.02 | locus YCL061C, strain MRC1, stronger effect = lower value 0.979 | locus YCL069W, strain vba3, stronger effect = lower value 0.998 | locus YCR088W, strain abp1, stronger effect = lower value 0.999 | locus YDL005C, strain med2, stronger effect = lower value 0.978 | locus YDL035C, strain GPR1, stronger effect = lower value 0.981 | locus YDL040C, strain nat1, stronger effect = lower value 0.994 | locus YDL074C, strain BRE1, stronger effect = lower value 1.03 | locus YDL101C, strain DUN1, stronger effect = lower value 1.02 | locus YDL134C, strain PPH21, stronger effect = lower value 0.991 | locus YDL185W, strain tfp1, stronger effect = lower value 1.02 | locus YDL192W, strain arf1, stronger effect = lower value 1.01 | locus YDR001C, strain nth1, stronger effect = lower value 0.985 | locus YDR069C, strain doa4, stronger effect = lower value 0.979 | locus YDR101C, strain arx1, stronger effect = lower value 1 | locus YDR137W, strain rgp1, stronger effect = lower value 1.01 | locus YDR150W, strain NUM1, stronger effect = lower value 1.01 | locus YDR159W, strain sac3, stronger effect = lower value 1.03 | locus YDR162C, strain NBP2, stronger effect = lower value 1.02 | locus YDR195W, strain ref2 0.956 | locus YDR297W, strain sur2, stronger effect = lower value 1.01 | locus YDR318W, strain mcm21, stronger effect = lower value 1.01 | locus YDR334W, strain swr1, stronger effect = lower value 0.995 | locus YDR335W, strain msn5, stronger effect = lower value 0.983 | locus YDR388W, stronger effect = lower value 1.02 | locus YDR392W, strain spt3, stronger effect = lower value 0.879 | locus YDR502C, strain sam2, stronger effect = lower value 1.01 | locus YEL003W, strain gim4, stronger effect = lower value 0.999 | locus YEL037C, strain rad23, stronger effect = lower value 0.983 | locus YEL061C, strain CIN8 (second series), stronger effect = lower value 0.994 | locus YEL061C, strain CIN8, stronger effect = lower value 1.01 | locus YER015W, strain faa2, stronger effect = lower value 0.989 | locus YER016W, strain bim1, stronger effect = lower value 0.995 | locus YER110C, stronger effect = lower value 1.03 | locus YER111C, strain swi4, stronger effect = lower value 0.991 | locus YER155C, strain BEM2 (second series), stronger effect = lower value 1.01 | locus YER155C, strain BEM2, stronger effect = lower value 1 | locus YER167W, strain BCK2, stronger effect = lower value 0.997 | locus YFR010W, strain ubp6, stronger effect = lower value 1 | locus YGL078C, strain dbp3, stronger effect = lower value 1.01 | locus YGL086W, strain mad1, stronger effect = lower value 1.01 | locus YGL167C, strain pmr1, stronger effect = lower value 0.962 | locus YGL173C, strain kem1, stronger effect = lower value 1.01 | locus YGL227W, strain vid30, stronger effect = lower value 0.994 | locus YGL240W, strain doc1, stronger effect = lower value 1.01 | locus YGL248W, strain PDE1, stronger effect = lower value 1.03 | locus YGL253W, strain hxk2, stronger effect = lower value 1.04 | locus YGR135W, strain pre9, stronger effect = lower value 1.02 | locus YGR229C, strain SMI1, stronger effect = lower value 1.01 | locus YGR252W, strain gcn5, stronger effect = lower value 0.984 | locus YHR013C, strain ard1, stronger effect = lower value 0.951 | locus YHR027C, strain rpn1, stronger effect = lower value 0.983 | locus YHR030C, strain SLT2, stronger effect = lower value 1.01 and 1.08 | locus YHR079C, strain IRE1 (second series), stronger effect = lower value 1.03 | locus YHR079C, strain IRE1, stronger effect = lower value 1.03 | locus YHR094C, strain hxt1, stronger effect = lower value 1.02 | locus YHR129C, strain ARP1, stronger effect = lower value 1.01 | locus YHR142W, strain chs7, stronger effect = lower value 0.973 | locus YHR200W, strain rpn10, stronger effect = lower value 1.02 | locus YIL066C, strain RNR3, stronger effect = lower value 1.01 | locus YIL073C, strain SPO22, stronger effect = lower value 1.04 | locus YIL125W, strain kgd1, stronger effect = lower value 1.02 | locus YIR030C, strain dcg1, stronger effect = lower value 1.02 | locus YJL092W, strain hpr5, stronger effect = lower value 0.992 | locus YJL095W, strain BCK1 (second series), stronger effect = lower value 0.986 | locus YJL095W, strain BCK1, stronger effect = lower value 1.04 and 1.02 | locus YJL115W, strain asf1, stronger effect = lower value 0.966 | locus YJL129C, strain trk1, stronger effect = lower value 1.02 | locus YJL134W, strain LCB3, stronger effect = lower value 1.01 | locus YJL154C, strain vps35, stronger effect = lower value 0.986 | locus YJL164C, strain tpk1, stronger effect = lower value 0.966 | locus YJL166W, strain qcr8, stronger effect = lower value 1 | locus YJL168C, strain set2, stronger effect = lower value 1.03 | locus YJL187C, strain SWE1 (second series), stronger effect = lower value 1.03 | locus YJR043C, strain POL32, stronger effect = lower value 0.996 | locus YJR066W, strain TOR1, stronger effect = lower value 1 | locus YKL009W, strain mrt4, stronger effect = lower value 1.04 | locus YKL068W, stronger effect = lower value 1.02 | locus YKL085W, strain MDH1 (second series), stronger effect = lower value 1.01 | locus YKL085W, strain MDH1, stronger effect = lower value 1.01 | locus YKL160W, strain elf1, stronger effect = lower value 0.96 | locus YKL190W, strain CNB1, stronger effect = lower value 1.01 | locus YKR001C, strain vps1, stronger effect = lower value 1.01 | locus YKR026C, strain gcn3, stronger effect = lower value 0.998 | locus YKR091W, strain srl3, stronger effect = lower value 0.991 | locus YLL001W, strain dnm1, stronger effect = lower value 0.942 | locus YLL026W, stronger effect = lower value 0.985 | locus YLL041C, strain sdh2, stronger effect = lower value 0.976 | locus YLR027C, strain aat2, stronger effect = lower value 1.01 | locus YLR039C, strain RIC1, stronger effect = lower value 1.01 | locus YLR058C, strain SHM2, stronger effect = lower value 1.01 | locus YLR102C, strain apc9, stronger effect = lower value 1.02 | locus YLR113W, strain HOG1, stronger effect = lower value 1.01 | locus YLR221C, strain rsa3, stronger effect = lower value 1.04 | locus YLR258W, strain gsy2, stronger effect = lower value 0.973 | locus YLR262C, strain YPT6 (second series), stronger effect = lower value 1 | locus YLR262C, strain YPT6, stronger effect = lower value 1.05 | locus YLR268W, strain sec22, stronger effect = lower value 1.02 | locus YLR320W, strain mms22, stronger effect = lower value 1.07 | locus YLR330W, strain CHS5, stronger effect = lower value 1.01 | locus YLR342W, strain FKS1 (second series), stronger effect = lower value 0.998 | locus YLR342W, strain FKS1, stronger effect = lower value 0.995 | locus YLR357W, strain rsc2, stronger effect = lower value 0.962 | locus YLR370C, strain arc18, stronger effect = lower value 0.99 | locus YLR371W, strain rom2, stronger effect = lower value 1.02 | locus YLR384C, strain iki3, stronger effect = lower value 0.997 | locus YLR418C, strain cdc73, stronger effect = lower value 1.02 | locus YML016C, strain PPZ1, stronger effect = lower value 1.01 | locus YML032C, strain rad52, stronger effect = lower value 1.02 | locus YML120C, strain ndi1, stronger effect = lower value 0.973 | locus YML124C, strain tub3, stronger effect = lower value 1.02 | locus YMR058W, strain fet3, stronger effect = lower value 0.989 | locus YMR078C, strain ctf18, stronger effect = lower value 1.02 | locus YMR125W, strain sto1, stronger effect = lower value 0.963 | locus YMR129W, stronger effect = lower value 0.997 | locus YMR205C, strain PFK2, stronger effect = lower value 0.951 | locus YMR223W, strain ubp8, stronger effect = lower value 1.01 | locus YMR231W, strain pep5, stronger effect = lower value 1 | locus YMR263W, strain SAP30, stronger effect = lower value 1.03 | locus YMR307W, strain GAS1, stronger effect = lower value 0.905 | locus YNL067W, strain RPL9B, stronger effect = lower value 1.05 | locus YNL071W, strain lat1, stronger effect = lower value 0.997 | locus YNL183C, strain NPR1, stronger effect = lower value 0.986 | locus YNL209W, strain ssb2, stronger effect = lower value 0.983 | locus YNL233W, strain BNI4, stronger effect = lower value 1.03 | locus YNL248C, strain rpa49, stronger effect = lower value 1.02 | locus YNL250W, strain rad50, stronger effect = lower value 1.01 | locus YNL271C, strain bni1, stronger effect = lower value 1.04 | locus YNL298W, strain CLA4, stronger effect = lower value 1.03 | locus YNL307C, strain MCK1, stronger effect = lower value 1.02 | locus YNL322C, strain KRE1 (second series), stronger effect = lower value 0.988 | locus YNR049C, strain mso1, stronger effect = lower value 0.989 | locus YNR052C, strain pop2, stronger effect = lower value 1.02 | locus YOL006C, strain TOP1, stronger effect = lower value 1.14 | locus YOL012C, strain htz1 1.23 | locus YOL147C, strain pex11, stronger effect = lower value 1.02 | locus YOR001W, strain rrp6, stronger effect = lower value 1.01 | locus YOR061W, strain CKA2, stronger effect = lower value 1.02 | locus YOR069W, strain VPS5, stronger effect = lower value 1.01 | locus YOR070C, strain gyp1, stronger effect = lower value 1.03 | locus YOR080W, strain dia2, stronger effect = lower value 0.988 | locus YOR083W, strain WHI5, stronger effect = lower value 0.963 | locus YOR106W, strain vam3, stronger effect = lower value 0.934 | locus YOR136W, strain idh2, stronger effect = lower value 1.02 | locus YOR144C, strain elg1, stronger effect = lower value 1.02 | locus YOR184W, strain ser1, stronger effect = lower value 1.02 | locus YOR231W, strain MKK1, stronger effect = lower value 1.03 | locus YOR265W, strain rbl2, stronger effect = lower value 0.996 | locus YOR270C, strain vph1, stronger effect = lower value 1.07 | locus YOR290C, strain snf2, stronger effect = lower value 0.94 | locus YOR316C, strain cot1, stronger effect = lower value 1.02 | locus YPL051W, strain arl3, stronger effect = lower value 0.983 | locus YPL078C, strain atp4, stronger effect = lower value 0.946 | locus YPL106C, strain sse1, stronger effect = lower value 0.934 | locus YPL240C, strain hsp82, stronger effect = lower value 0.998 | locus YPL256C, strain CLN2, stronger effect = lower value 1.09 | locus YPR119W, strain clb2, stronger effect = lower value 1.01 | locus YPR141C, strain kar3, stronger effect = lower value 1.01 | locus YPR163C, strain tif3, stronger effect = lower value 1.03 | locus YPR167C, strain met16, stronger effect = lower value 1.02 | strain wtn01, stronger effect = lower value 1.04
